The record followed here is PubChem BioAssay (NCI).

Some test systems named below: NCI-H23 lung; NCI-H226 lung; NCI-H322M lung; HOP-62 NSCLC; NCI-H460 lung; HOP-92 NSCLC; NCI-H522 lung; A549/ATCC NSCLC; 786-0 renal; COLO 205 colon; DU-145 prostate; K-562 leukemia; MALME-3M melanoma; MDA-MB-231 breast; RXF 393 renal; SF-268 CNS; SF-295 CNS; SF-539 CNS; UACC-257 melanoma; M14 melanoma.
Holding throughout (experiment): NCI-60 one-dose screen, 48 h (100 = growth as untreated, 0 = no growth, -100 = all killed)
Common to all, as to settings: 10 µM unless noted

This is part of a sample that, as a whole, favours compounds with a hit. Of some 83,000 tested, about 20% had one in any assay.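 Growth was measured after 48 h exposure to one concentration of compound in 96-well plates. Values under 10 count as active.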 Unmarked numbers belong to inactive results. Activity calls are given as the source filed them.

As for `CSc1nc(N)nc2c1ncn2C`, the growth in the assay with NCI-H23 lung is 95.8%; in the assay with NCI-H226 lung it was 102%; in the assay on NCI-H322M lung, 104%; with HOP-62 NSCLC, 84.6%; with NCI-H460 lung, 104%; in the assay on HOP-92 NSCLC, 64.5%. For the same compound, the growth was 78% with NCI-H522 lung; 84.5% in the assay with A549/ATCC NSCLC; 90% with 786-0 renal; 94.5% in the assay on COLO 205 colon; 108% with DU-145 prostate; 95% in the assay on K-562 leukemia. The growth is 104% in the assay on MALME-3M melanoma; 109% in the assay on MDA-MB-231 breast; 116% in the assay on RXF 393 renal; 98.7% with SF-268 CNS; 108% with SF-295 CNS; 98.9% in the assay with SF-539 CNS. The growth with UACC-257 melanoma was 104%; with M14 melanoma, 102%.

As to `CN1CCN(Cn2nc(-c3cc(F)c(Cl)cc3Cl)n(/N=C/c3ccc(N(C)C)cc3)c2=S)CC1`, the growth in the assay on NCI-H23 lung is 98%; with NCI-H226 lung, 101%; with NCI-H322M lung, 83.1%; in the assay on HOP-62 NSCLC, 56%; in the assay with NCI-H460 lung, 115%; with HOP-92 NSCLC, 84.5%. Moreover, the growth in the assay with NCI-H522 lung is 69%; with A549/ATCC NSCLC, 106%; with 786-0 renal, 93.3%; in the assay on COLO 205 colon it was 103%; in the assay on DU-145 prostate, 87.3%; with K-562 leukemia, 22.4%. Moreover, the growth with MALME-3M melanoma is 63.4%; with MDA-MB-231 breast, 102%; with RXF 393 renal, 82.7%; with SF-268 CNS it was 102%; in the assay on SF-295 CNS, 48.4%; in the assay on SF-539 CNS, 78.1%. Further, the growth in the assay with UACC-257 melanoma is 93.8%; in the assay with M14 melanoma, 37.3%.

With `COc1cc(CN(c2ccc(Cl)cc2)C2OC(=O)c3ccccc32)cc(OC)c1OC` (stereo not given), the growth in the assay with NCI-H23 lung is 77.2%; with NCI-H226 lung it was 78.9%; in the assay with NCI-H322M lung, 88.8%; with HOP-62 NSCLC, 44.8%; with NCI-H460 lung it was 57.4%; with HOP-92 NSCLC, 69.1%. Also, the growth in the assay with NCI-H522 lung was 35%; with A549/ATCC NSCLC it was 39.7%; in the assay on 786-0 renal it was 71%; in the assay with COLO 205 colon, 61.9%; with DU-145 prostate, 83.7%; with K-562 leukemia, 15.8%. Further, the growth in the assay on MALME-3M melanoma was 64.3%; with MDA-MB-231 breast, 67.1%; with RXF 393 renal, 82.7%; in the assay on SF-268 CNS it was 67.8%; in the assay on SF-295 CNS, 71.5%; in the assay with SF-539 CNS, 60.2%. Further, the growth in the assay on UACC-257 melanoma is 74.7%; in the assay on M14 melanoma, 34.8%.

On to `O=C(NCCNc1nccc(-c2c(-c3cccc(O)c3)nc3sccn23)n1)Nc1cccc(C(F)(F)F)c1`, for which the growth with NCI-H23 lung is 96.2%; with NCI-H226 lung it was 97%; in the assay on NCI-H322M lung, 76.8%; in the assay with HOP-62 NSCLC it was 83.5%; in the assay on NCI-H460 lung, 80.1%; in the assay with HOP-92 NSCLC, 54.5%. The growth with NCI-H522 lung is -5.9% (active); in the assay on A549/ATCC NSCLC, 39.3%; in the assay with 786-0 renal, 79.4%; in the assay on COLO 205 colon, 53.2%; in the assay on DU-145 prostate, 89%; with K-562 leukemia, 70.6%. The growth was 23.6% in the assay on MALME-3M melanoma; 37.7% with MDA-MB-231 breast; 26.3% in the assay with RXF 393 renal; 26.2% with SF-268 CNS; 75.5% in the assay on SF-295 CNS; 98.5% with SF-539 CNS. Also, the growth is 25.3% in the assay on UACC-257 melanoma and -21.7% (active) in the assay on M14 melanoma.

For the compound `O=C(CSc1nnc(-c2ccc(Cl)cc2)o1)Nc1ccc(C(=O)/C=C/c2ccccc2)cc1`, the growth was 93.3% in the assay on NCI-H23 lung; 107% with NCI-H226 lung; 90.5% in the assay with NCI-H322M lung; 107% in the assay with HOP-62 NSCLC; 97.7% with NCI-H460 lung; 106% in the assay with HOP-92 NSCLC. In addition, the growth in the assay with NCI-H522 lung is 86.7%; in the assay on A549/ATCC NSCLC, 96%; in the assay on 786-0 renal, 97.8%; with COLO 205 colon, 116%; in the assay on DU-145 prostate it was 101%; with K-562 leukemia, 99.3%. The growth in the assay with MALME-3M melanoma was 106%; in the assay with MDA-MB-231 breast it was 99.1%; in the assay on RXF 393 renal it was 112%; in the assay on SF-268 CNS, 103%; in the assay on SF-295 CNS, 105%; with SF-539 CNS, 106%. Moreover, the growth with UACC-257 melanoma is 101%; with M14 melanoma, 96%.

Consider `CCOC(=O)C1=C(N)Oc2cc(OC)ccc2C1c1ccc(F)c(F)c1` (stereo not given), for which the growth in the assay on NCI-H23 lung was 45.1%; in the assay with NCI-H226 lung, 68%; in the assay on NCI-H322M lung, 46.8%; in the assay on HOP-62 NSCLC it was 37.7%; with NCI-H460 lung, 16.8%; in the assay with HOP-92 NSCLC, 73.6%. Besides, the growth with NCI-H522 lung was -6.42% (active); with A549/ATCC NSCLC, 42.1%; in the assay on 786-0 renal, 33.1%; in the assay with COLO 205 colon, 25.2%; in the assay on DU-145 prostate, 37.7%; in the assay with K-562 leukemia, 11.2%. The growth in the assay on MALME-3M melanoma is 59.3%; in the assay with MDA-MB-231 breast, 47.4%; in the assay on RXF 393 renal it was -9.59% (active); in the assay with SF-268 CNS, 51.3%; in the assay on SF-295 CNS it was 17.7%; in the assay with SF-539 CNS, 17.8%. The results for the growth with UACC-257 melanoma and in the assay with M14 melanoma were 53.4% and 18%, respectively.

On to `CC(C)(c1ccc(OCC(O)CNCc2ccco2)cc1)c1ccc(OCC(O)CNCc2ccco2)cc1` (stereo not given), for which the growth in the assay on NCI-H23 lung was 93.4%; with NCI-H226 lung, 94.6%; in the assay with NCI-H322M lung, 99.4%; in the assay with HOP-62 NSCLC it was 82.2%; in the assay with NCI-H460 lung, 98%; with HOP-92 NSCLC it was 57.4%. Further, the growth is 86% in the assay on NCI-H522 lung; 81.2% in the assay on A549/ATCC NSCLC; 70.8% in the assay on 786-0 renal; 85.5% with COLO 205 colon; 92% in the assay on DU-145 prostate; 60.8% in the assay with K-562 leukemia. Further, the growth with MALME-3M melanoma is 98%; in the assay with MDA-MB-231 breast it was 62.4%; in the assay with RXF 393 renal, 76.4%; with SF-268 CNS, 77.7%; in the assay on SF-295 CNS, 95.2%; in the assay on SF-539 CNS, 89.7%. The growth in the assay with UACC-257 melanoma is 92.8%; with M14 melanoma, 92.1%.
